Test [1] can be described thus: optical density shifts of acrAB sulA E. coli – strain DRC41, OD650, 48 h, E. coli filamentation inducer project, primary screen (AID 1152).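 Further: E. coli MC1000 strain DRC41 lacking acrAB efflux pump and sulA.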 Conditions: higher = more signal, called active from +8 up or from −8 down.
Test [2] in a line: probe aLefty1 binding on compound microarray – biochemical, small-molecule microarray, 635/667 nm fluorescence, primary screen (AID 1153).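 Further: score merges spot fluorescence with signal-to-noise ratio from the scanned slide images.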 Conditions: higher = more signal.
Test [3] in a line: plasmodial surface anion channel blockers, osmotic lysis – cell-based, P. falciparum Indochina, OD700, 1 h, primary screen (AID 1154). Conditions: P. falciparum Indochina infected RBC osmotic lysis, higher = more signal, called active from +8 up or from −8 down.
A short description of test [4]: plasmodial surface anion channel blockers, osmotic lysis – cell-based, P. falciparum Indochina, OD700, 2 h, primary screen (AID 1155).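 Further: lysis reports solute entry through the parasite surface anion channel PSAC.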 Conditions: P. falciparum Indochina infected erythrocytes, higher = more signal, called active from +8 up or from −8 down.
The nature of test [5]: changes in parasitized red cell lysis, either direction – P. falciparum Indochina, OD700, 3 h, PSAC antagonist project, primary screen (AID 1156). Conditions: P. falciparum-infected erythrocytes, osmotic lysis, higher = more signal, called active from +8 up or from −8 down.
Test [6] is described as follows: plasmodial surface anion channel blockers, osmotic lysis – cell-based, P. falciparum Indochina, OD700, 18 h, primary screen (AID 1157). Particulars: P. falciparum Indochina infected erythrocytes, osmotic lysis OD700, 18 h; higher = more signal, called active from +8 up or from −8 down.
The nature of test [7]: S6 kinase pathway phospho-S6 level changes – cell-based, A549, cytoblot, luminescence, serum-stimulated, primary screen (AID 1158).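 Further: serum-stimulated A549 lung adenocarcinoma cells; signal is phosphorylated S6 detected by cytoblot immunostaining with HRP secondary.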 Particulars: 5 h, higher = more signal.
In test [8] the target is NADPH oxidase 2 (Homo sapiens) (UniProt P04839). Nature of the test: compounds shifting NOX2 Amplex Red fluorescence – cell-based, HEK293-NOX2, PMA-stimulated, NOX inhibitor project, primary screen (AID 1159). Further: test concentration not given here. Particulars: 45 min, higher = more signal, called active from +8 up or from −8 down.
Sequence of NADPH oxidase 2 (Homo sapiens) (P04839 whole entry, looked up): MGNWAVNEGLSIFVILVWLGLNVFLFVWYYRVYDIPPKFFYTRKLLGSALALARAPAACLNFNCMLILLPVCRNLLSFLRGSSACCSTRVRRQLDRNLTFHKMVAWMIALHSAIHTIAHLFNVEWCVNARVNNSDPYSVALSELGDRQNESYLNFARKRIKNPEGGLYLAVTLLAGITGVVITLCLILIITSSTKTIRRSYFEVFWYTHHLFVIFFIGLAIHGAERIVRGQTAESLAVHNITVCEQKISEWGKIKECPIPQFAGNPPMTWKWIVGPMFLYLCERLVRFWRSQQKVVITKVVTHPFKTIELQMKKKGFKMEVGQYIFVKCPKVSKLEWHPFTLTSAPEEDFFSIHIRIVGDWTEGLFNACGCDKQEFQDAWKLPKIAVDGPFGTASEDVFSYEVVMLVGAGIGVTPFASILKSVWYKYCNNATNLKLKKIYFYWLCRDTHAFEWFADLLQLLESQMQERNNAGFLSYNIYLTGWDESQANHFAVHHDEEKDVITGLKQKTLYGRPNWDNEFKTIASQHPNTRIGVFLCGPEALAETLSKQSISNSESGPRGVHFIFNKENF
For test [9], the target named is NADPH oxidase 4 (Homo sapiens) (UniProt Q9NPH5). Description: compounds shifting NOX4 Amplex Red fluorescence – cell-based, HEK293-NOX4, tetracycline-induced, NOX inhibitor project, primary screen (AID 1160). Conditions: HEK293-NOX4, Amplex Red H2O2 fluorescence, 45 min; higher = more signal, called active from +8 up or from −8 down.
Sequence of NADPH oxidase 4 (Homo sapiens) (Q9NPH5 whole entry, looked up): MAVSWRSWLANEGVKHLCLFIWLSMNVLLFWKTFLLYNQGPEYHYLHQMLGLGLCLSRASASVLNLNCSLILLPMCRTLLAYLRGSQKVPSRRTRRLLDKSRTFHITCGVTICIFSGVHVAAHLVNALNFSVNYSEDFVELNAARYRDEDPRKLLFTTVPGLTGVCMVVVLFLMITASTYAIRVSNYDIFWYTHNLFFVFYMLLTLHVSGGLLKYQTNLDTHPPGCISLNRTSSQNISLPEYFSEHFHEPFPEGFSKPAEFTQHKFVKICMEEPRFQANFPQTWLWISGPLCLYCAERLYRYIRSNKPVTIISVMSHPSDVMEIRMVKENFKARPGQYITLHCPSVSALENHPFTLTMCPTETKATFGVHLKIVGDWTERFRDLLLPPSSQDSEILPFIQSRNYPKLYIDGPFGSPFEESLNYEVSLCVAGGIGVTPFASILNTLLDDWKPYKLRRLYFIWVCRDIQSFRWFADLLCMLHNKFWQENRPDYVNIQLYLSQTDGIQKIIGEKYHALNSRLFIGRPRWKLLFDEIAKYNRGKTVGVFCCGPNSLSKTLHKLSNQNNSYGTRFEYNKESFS
Test [10] has as its target NADPH oxidase 5 (Homo sapiens) (UniProt Q96PH1). Nature of the test: compounds shifting NOX5 Amplex Red fluorescence – cell-based, HEK293-NOX5, NOX inhibitor project, primary screen (AID 1161). Conditions: HEK293-NOX5, ionomycin, 45 min, higher = more signal.
The nature of test [11]: compound effects on lung adenocarcinoma cell viability – A549, calcein-AM fluorescence, 48 h, basal, profiling panel (AID 1162). Further: test concentration not given here. Conditions: higher = more signal.
Test [12] is described as follows: compound effects on differentiated 3T3-L1 adipocyte viability – cell-based, 3T3-L1 adipocytes, calcein-AM fluorescence, 48 h, basal, profiling panel (AID 1163). Further: test concentration not given here. Particulars: 3T3-L1 adipocytes viability, higher = more signal.
A short description of test [13]: compound effects on hepatocellular carcinoma cell viability – HepG2, calcein-AM fluorescence, 48 h, basal, profiling panel (AID 1164). Further: test concentration not given here. Conditions: higher = more signal.
The nature of test [14]: compound effects on multiple myeloma cell viability – MM1S, calcein-AM fluorescence, 48 h, basal, profiling panel (AID 1165). Further: test concentration not given here. Conditions: higher = more signal.
Test [15] can be described thus: calcein-AM signal in unstimulated myeloma cells – cell-based, calcein-AM fluorescence, 48 h, PK04 Diversity Set, profiling panel (AID 1166).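 Further: cells grown under basal conditions without added stimulus; test concentration not given here.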 Conditions: RPMI8226 myeloma viability, higher = more signal.
Test [16] in a line: JC-1 mitochondrial signal, unstimulated HepG2 cells – cell-based, JC-1 fluorescence, 24 h, 100 nL compound, profiling panel (AID 1167). Further: test concentration not given here. Particulars: HepG2 mitochondrial potential, higher = more signal.
Test [17] is described as follows: JC-1 mitochondrial signal, unstimulated adipocytes – cell-based, JC-1 fluorescence, 3T3-L1 adipocytes, 24 h, 100 nL compound, profiling panel (AID 1168). Further: test concentration not given here. Conditions: JC-1 mitochondrial fluorescence, higher = more signal, called active from +8 up or from −8 down.
Test [18] can be described thus: JC-1 mitochondrial signal, unstimulated myeloma cells – cell-based, JC-1 fluorescence, RPMI8226, 24 h, 100 nL compound, profiling panel (AID 1169). Further: test concentration not given here. Conditions: JC-1 mitochondrial potential fluorescence, higher = more signal.
The nature of test [19]: JC-1 mitochondrial signal, unstimulated MM1S myeloma – cell-based, JC-1 fluorescence, 24 h, 100 nL compound, profiling panel (AID 1170). Further: test concentration not given here. Conditions: MM1S mitochondrial potential, higher = more signal.
Test [20] is described as follows: resazurin metabolic signal in A549 cells – cell-based, resazurin fluorescence, 24 h, PK04 Diversity Set, profiling panel (AID 1171). Further: test concentration not given here. Particulars: A549 viability, higher = more signal, called active from +8 up or from −8 down.

“And” between values parts separate entries of the source, which are not always exact repeats. Identical values can stand only once. The source made the active and inactive calls.

Sequence of NADPH oxidase 5 (Homo sapiens) (Q96PH1 whole entry, looked up): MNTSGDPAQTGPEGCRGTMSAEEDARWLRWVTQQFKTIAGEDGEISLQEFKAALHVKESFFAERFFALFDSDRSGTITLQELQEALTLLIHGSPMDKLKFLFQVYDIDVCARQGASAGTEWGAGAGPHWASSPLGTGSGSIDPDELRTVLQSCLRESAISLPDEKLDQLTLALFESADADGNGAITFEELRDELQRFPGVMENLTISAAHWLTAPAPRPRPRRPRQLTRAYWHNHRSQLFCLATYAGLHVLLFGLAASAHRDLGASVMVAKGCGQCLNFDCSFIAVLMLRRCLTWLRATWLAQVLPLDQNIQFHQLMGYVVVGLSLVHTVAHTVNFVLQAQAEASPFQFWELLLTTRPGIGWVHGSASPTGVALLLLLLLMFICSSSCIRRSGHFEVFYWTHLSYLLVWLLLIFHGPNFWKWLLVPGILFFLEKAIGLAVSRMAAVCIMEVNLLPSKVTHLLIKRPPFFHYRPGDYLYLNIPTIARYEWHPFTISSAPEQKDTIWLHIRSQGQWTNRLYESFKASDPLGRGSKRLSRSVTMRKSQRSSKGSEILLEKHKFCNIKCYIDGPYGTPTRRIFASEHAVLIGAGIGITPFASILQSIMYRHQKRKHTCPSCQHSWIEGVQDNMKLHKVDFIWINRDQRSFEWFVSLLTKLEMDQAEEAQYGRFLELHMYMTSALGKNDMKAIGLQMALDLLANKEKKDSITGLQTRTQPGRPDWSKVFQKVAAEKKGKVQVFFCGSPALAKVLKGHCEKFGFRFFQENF

In the case of `C[C@@H]1CC[C@@H](C(=O)O)N[C@H]1c1ccc(-c2ccco2)cc1`, the z-score was -0.601 (inactive) in test [1]; 0.732 (inactive) in test [3]; 1.2 (inactive) in test [4]; 0.871 (inactive) in [5]; 0.883 (inactive) in [6]; -0.282 in [7]. The z-score is -0.71 (inactive) in [8]; 0.156 (inactive) in test [9]; 0.798 in [10]; 1.11 in test [11]; -0.396 in test [12]; 0.229 in test [13]. Further, the z-score in test [14] was 0.617; in test [15] it was 0.404; in test [16], 1.49; in test [17] it was 0.309 (inactive); in test [18], -0.636; in test [19] it was 0.496. Further, in [20], the z-score is 0.115 (inactive). The compound also registered a composite z-score in test [2] of 0.0721.

Take `COc1ccc(COC(=O)NN=C2C[C@@H](O)[C@@H](O)[C@@H]3[C@@H]4C(=O)N(C(C)(C)C)C(=O)[C@@H]4CC[C@H]23)cc1`: the z-score in [1] was 0.91 (inactive); in test [3], 1.91 (inactive); in [4], -1.4 (inactive); in test [5] it was 0.708 (inactive); in test [6], -1.93 (inactive); in test [7] it was 1.25. Further, the z-score in test [8] was -0.818 (inactive); in [9] it was 0.00608 (inactive); in test [10] it was -1.43; in test [11], 0.894; in test [12], 0.377; in [13], 0.89. Further, the z-score in test [14] was -0.156; in [15], 0.0186; in test [16], -0.206; in [17] it was 1.14 (inactive); in test [18], 0.704; in [19] it was -0.527. Also, the z-score in test [20] is -0.581 (inactive). In [2], this compound gave a composite z-score of 0.0169.

Turning to `C=CCN(CCCC)C(=O)C(c1cccs1)N(C(=O)/C=C\C(=O)O)c1ccc(CCO)cc1` (stereo not given), the z-score in test [1] was 0.369 (inactive) and 0.133 (inactive); in [3] it was 0.855 (inactive) and 1.03 (inactive); in [4], -0.14 (inactive) and -0.182 (inactive); in test [5] it was 0.517 (inactive) and 0.0377 (inactive); in test [6], 0.0866 (inactive) and 0.233 (inactive); in test [7], 0.0768 and 0.0738. The z-score in [8] is 0.377 (inactive) and 0.12 (inactive); in [9], -0.432 (inactive) and -0.518 (inactive); in test [10], 1.18 and -0.0206; in [11], -0.178 and 0.505; in test [12], -0.0575 and -0.458; in test [13], 0.267 and 1.02. The z-score in [14] was 1.72 and 1.52; in test [15] it was 0.657 and -0.192; in test [16], 0.484 and -0.279; in test [17], -0.527 (inactive) and 0.0402 (inactive); in test [18] it was -0.996 and 0.19; in test [19], -0.874 and -0.407. Also, the z-score in test [20] was 0.0696 (inactive) and -0.0804 (inactive). Moreover, the composite z-score in test [2] is -0.279 and -0.147.

As for `C=CCN(Cc1ccccc1)C(=O)C1N(CCOCCO)C(=O)C2C(C(=O)O)C3C=CC21O3` (stereo not given), the z-score in test [1] is 2.01 (inactive) and 0.924 (inactive); in test [3], -0.451 (inactive) and 0.417 (inactive); in test [4], -1.31 (inactive) and -0.103 (inactive); in test [5], -1.39 (inactive) and -0.519 (inactive); in test [6], -1.71 (inactive) and 0.0394 (inactive); in test [7] it was 0.506 and 0.245. For the same compound, the z-score is 1.22 (inactive) and 0.583 (inactive) in test [8]; -0.586 (inactive) and -2.52 (inactive) in test [9]; 0.93 and -0.825 in [10]; 0.457 and -0.65 in test [11]; 1 and 0.0853 in [12]; -0.475 and -1.46 in test [13]. Also, the z-score in test [14] is 0.443 and 1.02; in test [15], 0.953 and -1.25; in test [16], 0.341 and -0.0276; in [17], 0.978 (inactive) and -0.925 (inactive); in test [18], 0.747 and 0.0424; in test [19] it was 1.26 and -0.0145. For the same compound, the z-score in test [20] was -0.474 (inactive) and 0.0887 (inactive). For the same compound, the composite z-score in test [2] is 0.0429 and 0.101.

As to `CC(=O)OC[C@H]1O[C@H](C#CC(C)(C)C)C=C[C@@H]1OC(C)=O`, the z-score in [1] was 0.192 (inactive); in test [3], -0.184 (inactive); in test [4], 0.0987 (inactive); in test [5] it was -0.537 (inactive); in [6] it was -0.0954 (inactive); in test [7], -0.675. Moreover, the z-score in test [8] was 1.5 (inactive); in test [9], 0.847 (inactive); in test [10], 0.943; in test [11], -0.327; in [12], -0.274; in [13] it was -0.24. Moreover, the z-score in test [14] was -3.02; in [15], -1.73; in test [16], -0.888; in test [17] it was 0.386 (inactive); in test [18] it was -0.776; in [19], 0.085. Also, the z-score in test [20] was -0.595 (inactive). Besides, the composite z-score in test [2] was -0.0969.

In the case of `COC(=O)C1=C(C)N(Cc2ccccc2)[C@]23O[C@](C(=O)OC)(C(=O)N2[C@@H]1c1ccccc1)[C@H]1C(=O)N(c2ccccc2)C(=O)[C@H]13`, the z-score in test [1] is -0.371 (inactive) and 0.644 (inactive); in test [3], 0.729 (inactive) and 0.997 (inactive); in [4], 0.626 (inactive) and -1.04 (inactive); in [5], 1.17 (inactive) and 2.21 (inactive); in [6], -0.0207 (inactive) and -1.23 (inactive); in test [7], -0.103 and 0.506. For the same compound, the z-score is 0.983 (inactive) and 0.108 (inactive) in [8]; 0.632 (inactive) and 1.27 (inactive) in test [9]; 1.07 and 0.999 in [10]; 0.0342 and 1.13 in test [11]; 0.513 and 1.12 in test [12]; -0.254 and -0.339 in test [13]. For the same compound, the z-score in [14] is 0.149 and 0.0697; in test [15] it was -0.483 and 0.292; in test [16], 0.369 and 0.573; in [17], 0.658 (inactive) and 0.885 (inactive); in [18] it was -0.749 and -0.197; in test [19], 0.702 and 0.235. The z-score in [20] was 0.376 (inactive) and -0.0028 (inactive). Moreover, the composite z-score in test [2] was -0.139 and -0.0046.

The values are drawn from PubChem BioAssay.
